MIN6 prolif-1: inducers of beta-cell replication in MIN6 cells. MIN6 cells proliferation, ATPlite luminescence, 48 h; cells starved in 0.2% serum; 100% = growth in 10% serum. proliferation, % at 10 µM. 0.29% of 330,000 active;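 active = compounds whose signal lies at least 3.5 SD above the mean of all wells on their plate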
Platelet DG rel: platelet dense granule release activity; 0.22% of 300,000 active; AID 1663; human platelet-rich plasma, SFLLRN dense granule ATP release, luminescence; inhibition, %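 (compounds screened at 7.5 µM in platelet-rich plasma)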;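 active = mean replicate score, as percent of positive control, at or above 50; inconclusive = mean below 50 but at least one replicate at or above 50; inactive = mean and every replicate below 50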
GRK2 inh: human GRK2 inhibition via aptamer displacement. bead flow cytometry, FAM-aptamer displacement from GRK2. inhibition of aptamer binding, % at 10 µM. 0.59% of 330,000 active;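 active = inhibition of aptamer binding above 40%, roughly 3 SD of noise, on plates passing a quality check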;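 also: median bead fluorescence of bound FAM aptamer so fluorescent compounds give negative values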
NTR1 agonist: agonists of human neurotensin receptor NTR1; P30989; NTR1-U2OS beta-arrestin-GFP spot imaging, agonist mode; activation, % at 20 µM; 0.17% of 330,000 active; AID 493036;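 active = activation at or above 40% of the spot to cytoplasm intensity ratio, with at least 20 cells analyzed; inconclusive = wells under 20 cells, flagged as cytotoxic or low count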
Target sequence (P30989 whole entry, looked up): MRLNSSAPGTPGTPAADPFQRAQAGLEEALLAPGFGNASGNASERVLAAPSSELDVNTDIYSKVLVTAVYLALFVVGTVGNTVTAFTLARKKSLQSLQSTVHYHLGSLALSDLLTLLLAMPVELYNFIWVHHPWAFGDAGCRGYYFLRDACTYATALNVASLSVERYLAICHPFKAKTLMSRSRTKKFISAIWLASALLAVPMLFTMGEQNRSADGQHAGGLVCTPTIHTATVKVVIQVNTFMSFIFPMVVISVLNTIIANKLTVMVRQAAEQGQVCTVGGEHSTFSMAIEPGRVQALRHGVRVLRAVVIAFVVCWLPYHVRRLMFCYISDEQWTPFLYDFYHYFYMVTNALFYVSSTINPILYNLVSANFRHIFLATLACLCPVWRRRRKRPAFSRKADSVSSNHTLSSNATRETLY
MIN6 prolif-2: confirmation of inducers of beta-cell replication in MIN6 cells; shares compounds with MIN6 prolif-1; MIN6 beta-cell proliferation, ATPlite luminescence, 48 h; cells kept in 0.2% serum; scaled between 0.2% and 10% serum; proliferation increase, % at 50 µM; 920 tested, under 10 active; AID 463095;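 active = proliferation increase above 40% at any of the four tested concentrations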
Of the large screens only hits and unclear results are named; the others gave an inactive call (follow-up assays come after a bar, where shown). Only some compounds are listed: those with a hit (about 1.2% of all), similar ones and a draw of the others.

CC(C)C[C@H]1CN=C(Nc2ccccc2)N1CCC1CCCCC1	none
CCOn1c(=O)c(-c2cc3ccccc3o2)[n+]([O-])c2ccccc21	MIN6 prolif-1 6.8 | MIN6 prolif-2 inactive
O=C(CSc1ccc([N+](=O)[O-])cn1)Nc1ccccc1N1CCOCC1	none
CCOc1ccc(-n2cnnn2)cc1S(=O)(=O)Nc1c(C)cccc1C	MIN6 prolif-1 6.1 | MIN6 prolif-2 inactive
COc1ccc(COn2c(=O)c(C)[n+]([O-])c3ccccc32)cc1OC	MIN6 prolif-1 5.1 | MIN6 prolif-2 inactive
COc1ccc(Cn2c(=O)c3[nH]cnc3n(-c3ccccc3C)c2=O)cc1	MIN6 prolif-1 10 | MIN6 prolif-2 inactive
Cc1ccc(CNC(=O)CCCn2nc(C)c3c(C)n(-c4ccccc4)nc3c2=O)cc1	none
Cc1cc(C(=O)OCC(=O)NCCN2C(=O)CSC2=O)ccc1[N+](=O)[O-]	MIN6 prolif-1 9.7 (no result: Platelet DG rel) | MIN6 prolif-2 inactive
Cc1cc2nc(-c3ccncc3)cc(C(F)(F)F)n2n1	MIN6 prolif-1 9.3 (no result: Platelet DG rel) | MIN6 prolif-2 inactive
CCc1ccc(/C(C)=N/NC(=O)CNC(=O)/C=C/c2ccccc2OC)cc1	none
COC(=O)Cc1c(O)ccn(CCc2ccc(OC)c(OC)c2)c1=O	MIN6 prolif-1 7.2 | MIN6 prolif-2 inactive
CCOC(=O)c1c(NC(=O)Cc2cccs2)sc(C(=O)N2CCCCC2)c1C	MIN6 prolif-1 9.5 | MIN6 prolif-2 inactive
O=C(NCc1cccnc1)c1cccn1-c1ncc(C(F)(F)F)cc1Cl	MIN6 prolif-1 8.8 | MIN6 prolif-2 inactive
COc1cc(NC(=O)Cn2ccsc2=N)cc(OC)c1	none
Cc1ccc(C(=O)OCC(=O)NCCN2C(=O)CSC2=O)cc1[N+](=O)[O-]	none (no result: Platelet DG rel)
COc1ccc(NC(=O)c2ccccc2NS(=O)(=O)c2ccc(C)cc2)c([N+](=O)[O-])c1	MIN6 prolif-1 6.2 | MIN6 prolif-2 inactive
CN(C)CCNC(=O)Cn1c(=O)c2cccn2c2ccc(F)cc21	none
O=C(Cc1ccc(Br)cc1)N1CCN(C(=O)c2ccco2)CC1	none
CCC/C=N/Nc1nnc(Cc2ccc(OC)c(OC)c2)c(=O)[nH]1	none
Cc1ccc(S(=O)(=O)N(C)C)cc1NC(=O)COC(=O)c1n[nH]c(=O)c2ccccc12	MIN6 prolif-1 11 | MIN6 prolif-2 inactive
Cc1nc(N2CCCCC2)c2sc(=S)n(C)c2n1	MIN6 prolif-1 8.9 | MIN6 prolif-2 inactive
CS(=O)(=O)N1CCC(C(=O)NCc2ccco2)CC1	MIN6 prolif-1 7.7 | MIN6 prolif-2 inactive
COc1ccc(NC(=O)CSc2c3c(nc4ccccc24)CCCC3)c(OC)c1	none
COc1ccc(C)c(-n2c(=O)n(Cc3ccccc3)c(=O)c3[nH]cnc32)c1	none
Cc1nc(NC(=O)c2ccc(Br)o2)ccc1Br	MIN6 prolif-1 11 (no result: GRK2 inh) | MIN6 prolif-2 inactive
CC(C)c1ccc2oc(=O)cc(CN3CCCCC3)c2c1	none
Cc1nc2ccccc2c(=O)n1NC(=O)c1ccc(Cl)c(Cl)c1	none
O=S(=O)(c1ccccc1)N1CCN(c2cccc(Cl)c2)CC1	MIN6 prolif-1 7.2 | MIN6 prolif-2 inactive
COc1ccc(-c2csc3ncnc(N4CCN(C(=O)c5ccco5)CC4)c23)cc1	MIN6 prolif-1 11 (no result: Platelet DG rel) | MIN6 prolif-2 inactive
COc1ccc(Cn2nnnc2CN2CCCCCC2)cc1	none
Cc1cc(Cl)ccc1OC(C)C(=O)NNC(=O)C1CCCCC1C(=O)O (configuration not stated)	none
CCCCc1cc(=O)oc2c(C)c(OCC(=O)NCC3CCC(C(=O)O)CC3)ccc12 (configuration not stated)	none
CCOC(=O)c1c(C)[nH]c(C)c1C(=O)COC(=O)[C@@H](NC(=O)c1ccccc1OCC)C(C)C	MIN6 prolif-1 7.4 | MIN6 prolif-2 inactive
COc1cc(CC(=O)NCCCc2ccccc2)cc(OC)c1OC	MIN6 prolif-1 6.0 | MIN6 prolif-2 inactive
CC(C)(C)c1nnc(NC(=O)Nc2ccc(Cl)cc2)s1	none
CC(=O)c1sc(N/N=C\c2ccc(N(C)C)cc2)nc1C	MIN6 prolif-1 6.6 | MIN6 prolif-2 inactive
O=C(Nc1ccc(F)cc1)c1ccccc1NS(=O)(=O)N1CCCC1	MIN6 prolif-1 8.5 | MIN6 prolif-2 inactive
COc1ccc(NC(=O)CCN2CCN(c3ccccc3F)CC2)c(OC)c1	none (no result: GRK2 inh)
NS(=O)(=O)c1ccc(NC(=S)N2CCN(C(=O)C3CCCO3)CC2)cc1 (configuration not stated)	none
CCn1c(Oc2ccccc2C)nc2c1c(=O)n(C)c(=O)n2C	none
COc1ccccc1CNC(=O)COC(=O)C12CC3CC(CC(O)(C3)C1)C2	none (no result: Platelet DG rel)
COc1ccccc1NC(=O)CSc1c2c(nc3ccccc13)CCC2	MIN6 prolif-1 8.4 | MIN6 prolif-2 inactive
O=[N+]([O-])c1cn(-c2nc(-c3ccco3)cc(C(F)(F)F)n2)cn1	MIN6 prolif-1 7.7 | MIN6 prolif-2 inactive
CCN(CC)CCN(C(=O)CN1C(=O)c2ccccc2C1=O)c1nc2cc3c(cc2s1)OCO3	MIN6 prolif-1 10 | MIN6 prolif-2 inactive
Cc1cccc(C)c1NC(=O)CSc1nc(C2CC2)nc2ccccc12	MIN6 prolif-1 0.0 | MIN6 prolif-2 inactive
COc1cccc(CN(CC2CCCO2)S(=O)(=O)c2ccc(-n3cnnn3)c(OC)c2)c1 (configuration not stated)	MIN6 prolif-1 9.3 | MIN6 prolif-2 inactive
O=C(c1cc(Cl)ccc1OCc1ccccc1)N1CCOCC1	none
NC(=O)C1CCN(CC(=O)Nc2ccccc2Sc2ccccc2)CC1	MIN6 prolif-1 7.1 | MIN6 prolif-2 inactive
CCOC(=O)C1CCN(C(=O)c2cc3c(-c4ccc(OC)c(OC)c4)nn(C)c3s2)CC1	MIN6 prolif-1 12 | MIN6 prolif-2 inactive
CCn1c(Oc2ccc(F)cc2)nc2c1c(=O)n(C)c(=O)n2C	MIN6 prolif-1 7.3 | MIN6 prolif-2 inactive
CC(=O)C1=C(O)C(=O)N(Cc2ccccc2)C1c1ccc(N(C)C)cc1 (configuration not stated)	MIN6 prolif-1 6.1 | MIN6 prolif-2 inactive
O=C(CSCc1c(F)cccc1Cl)NNC(=S)NC1CCCCC1	none
CCOC(=O)c1cnc(-n2nc(C)cc2C)nc1Oc1ccccc1F	MIN6 prolif-1 7.8 | MIN6 prolif-2 inactive
Nc1ccccc1C(=O)NC1CCCNC1=O (configuration not stated)	none
Cc1cc(C)n2nc(SC(C)C(=O)N3CC(C)OC(C)C3)nc2n1 (configuration not stated)	none (no result: Platelet DG rel)
CC(=O)c1sc(N/N=C/c2cccc(O)c2)nc1C	none
Cc1c(Cc2ccccc2)c(=O)oc2cc(O)cc(O)c12	none
COc1cc(/C=N/NC(=O)c2ccccc2O)ccc1OCC(=O)Nc1ccccc1	none
CCN(CC)C(=O)CN1C(=O)C2CC=C(Cl)CC2C1=O (configuration not stated)	MIN6 prolif-1 6.9 | MIN6 prolif-2 inactive
